# About 7,900 targets were measured; listed, in parts, are those with a hit and a random draw of the rest. About 0.6% of all pairs of compound and target were hits. Values without a mark were called inactive.
# Assays:
# Assay in all cases: log2 fold change, soluble protein after heating vs DMSO (PISA); higher = thermal stabilisation; K562 cells, 10 uM, 30 min; active = over 0.2 and 3.5 SD of the protein, either way, in both replicates (recomputed)
# filanesib = compound: CON(C)C(=O)N1N=C(c2cc(F)ccc2F)S[C@@]1(CCCN)c1ccccc1 [filanesib]
# How it was run: (§1)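 Soluble protein was defined as the supernatant after 21,000xg for 90 min. It came from K562 cells at 2×10^6 cells/mL given 10 μM compound for 30 min, heated in aliquots for 3 min across 48°C-58°C, pooled, and extracted in PBS with 0.5% NP-40 at 4°C, and was quantified by TMTpro 16plex LC-MS/MS with equalised channel sums. Thermal stability against control samples, from duplicates, is reported as log2 fold change.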
# pictilisib = compound: CS(=O)(=O)N1CCN(Cc2cc3nc(-c4cccc5[nH]ncc45)nc(N4CCOCC4)c3s2)CC1 [pictilisib]
# How it was run: as §1
# [1] = compound: CS(=O)(=O)c1ccc(-c2cnc(N)c(C(=O)Nc3ccccc3)n2)cc1
# How it was run: as §1
# [2] = compound: C[C@@H]1COCCN1C2=NC(=NC(=C2)C3(CC3)S(=O)(=O)C)C4=C5C=CNC5=CC=C4
# How it was run: as §1
# gandotinib = compound: Cc1cc(Nc2cc(CN3CCOCC3)c3nc(C)c(Cc4ccc(Cl)cc4F)n3n2)n[nH]1 [gandotinib]
# How it was run: as §1
# tozasertib = compound: Cc1cc(Nc2cc(N3CCN(C)CC3)nc(Sc3ccc(NC(=O)C4CC4)cc3)n2)n[nH]1 [tozasertib]
# How it was run: as §1
# alisertib = compound: COc1cc(Nc2ncc3c(n2)-c2ccc(Cl)cc2C(c2c(F)cccc2OC)=NC3)ccc1C(=O)O [alisertib]
# How it was run: as §1
# [3] = compound: COc1cc2nc(-c3cc(F)ccc3O)nc(N[C@@H]3CNC[C@H]3C(C)(C)O)c2cc1OC
# How it was run: as §1
# [4] = compound: COc1cccc2cc(-c3nc([C@H]4CC[C@H](C(=O)O)CC4)n4ncnc(N)c34)[nH]c12
# How it was run: as §1
# lapatinib = compound: CS(=O)(=O)CCNCc1ccc(-c2ccc3ncnc(Nc4ccc(OCc5cccc(F)c5)c(Cl)c4)c3c2)o1 [lapatinib]
# How it was run: as §1
# ispinesib = compound: Cc1ccc(C(=O)N(CCCN)[C@@H](c2nc3cc(Cl)ccc3c(=O)n2Cc2ccccc2)C(C)C)cc1 [ispinesib]
# How it was run: as §1
# zotarolimus = compound: CO[C@H]1C[C@@H]2CC[C@@H](C)[C@@](O)(O2)C(=O)C(=O)N2CCCC[C@H]2C(=O)O[C@H]([C@H](C)C[C@@H]2CC[C@H](n3cnnn3)[C@H](OC)C2)CC(=O)[C@H](C)/C=C(\C)[C@@H](O)[C@@H](OC)C(=O)[C@H](C)C[C@H](C)/C=C/C=C/C=C/1C [zotarolimus]
# How it was run: as §1
# idasanutlin = compound: COc1cc(C(=O)O)ccc1NC(=O)[C@@H]1N[C@@H](CC(C)(C)C)[C@](C#N)(c2ccc(Cl)cc2F)[C@H]1c1cccc(Cl)c1F [idasanutlin]
# How it was run: as §1
# [5] = compound: C[C@H](C1=CC=C(C=C1)C(=O)NC2=C3C=CNC3=NC=C2)N
# How it was run: as §1
# duvelisib = compound: C[C@H](Nc1ncnc2nc[nH]c12)c1cc2cccc(Cl)c2c(=O)n1-c1ccccc1 [duvelisib]
# How it was run: as §1
# [6] = compound: Cc1cc(SCc2sc(-c3ccc(C(F)(F)F)cc3)nc2C)ccc1OCC(=O)O
# How it was run: as §1
# gefitinib = compound: COc1cc2ncnc(Nc3ccc(F)c(Cl)c3)c2cc1OCCCN1CCOCC1 [gefitinib]
# How it was run: as §1
# [7] = compound: COC1=CC=C(C=C1)CN2C=CC3=C2C=C(C=C3)C(=O)NO
# How it was run: as §1
# crizotinib = compound: C[C@@H](Oc1cc(-c2cnn(C3CCNCC3)c2)cnc1N)c1c(Cl)ccc(F)c1Cl [crizotinib]
# How it was run: as §1
# doramapimod = compound: Cc1ccc(-n2nc(C(C)(C)C)cc2NC(=O)Nc2ccc(OCCN3CCOCC3)c3ccccc23)cc1 [doramapimod]
# How it was run: as §1
# Chain of UniProt Q4LDG9 (Q4LDG9 whole entry, looked up): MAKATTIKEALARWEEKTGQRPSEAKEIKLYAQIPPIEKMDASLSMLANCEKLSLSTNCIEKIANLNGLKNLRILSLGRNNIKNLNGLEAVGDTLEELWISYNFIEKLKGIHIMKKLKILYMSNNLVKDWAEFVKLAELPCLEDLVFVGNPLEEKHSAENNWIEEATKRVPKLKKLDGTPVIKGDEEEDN
# Chain of UniProt Q8WV16 (Q8WV16 whole entry, looked up): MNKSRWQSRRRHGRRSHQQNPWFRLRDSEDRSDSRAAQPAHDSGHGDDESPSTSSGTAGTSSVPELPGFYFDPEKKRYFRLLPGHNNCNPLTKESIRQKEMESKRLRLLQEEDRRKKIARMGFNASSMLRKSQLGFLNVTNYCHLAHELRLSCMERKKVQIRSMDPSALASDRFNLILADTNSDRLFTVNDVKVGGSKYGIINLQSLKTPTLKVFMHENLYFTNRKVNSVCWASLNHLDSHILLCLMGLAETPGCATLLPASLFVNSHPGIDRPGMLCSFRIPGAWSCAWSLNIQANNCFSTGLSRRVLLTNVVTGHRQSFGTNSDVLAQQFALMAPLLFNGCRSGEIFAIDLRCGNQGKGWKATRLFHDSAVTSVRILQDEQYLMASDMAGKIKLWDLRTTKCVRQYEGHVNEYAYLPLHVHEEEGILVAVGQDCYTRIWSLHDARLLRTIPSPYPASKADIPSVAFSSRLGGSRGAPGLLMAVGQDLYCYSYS
# Chain of UniProt Q96C92 (Q96C92 whole entry, looked up): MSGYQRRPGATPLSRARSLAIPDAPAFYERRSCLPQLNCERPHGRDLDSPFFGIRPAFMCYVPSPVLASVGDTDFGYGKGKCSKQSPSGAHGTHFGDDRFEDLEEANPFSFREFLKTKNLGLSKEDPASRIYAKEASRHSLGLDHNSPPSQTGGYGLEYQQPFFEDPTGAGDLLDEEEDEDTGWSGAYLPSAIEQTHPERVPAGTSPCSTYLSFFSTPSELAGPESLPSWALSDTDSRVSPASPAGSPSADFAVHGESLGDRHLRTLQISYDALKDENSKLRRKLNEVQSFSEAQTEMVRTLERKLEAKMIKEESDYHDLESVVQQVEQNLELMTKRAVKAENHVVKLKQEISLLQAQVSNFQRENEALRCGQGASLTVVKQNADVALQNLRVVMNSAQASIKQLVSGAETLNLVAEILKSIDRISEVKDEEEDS
# Chain of UniProt Q9NZJ5 (Q9NZJ5 whole entry, looked up): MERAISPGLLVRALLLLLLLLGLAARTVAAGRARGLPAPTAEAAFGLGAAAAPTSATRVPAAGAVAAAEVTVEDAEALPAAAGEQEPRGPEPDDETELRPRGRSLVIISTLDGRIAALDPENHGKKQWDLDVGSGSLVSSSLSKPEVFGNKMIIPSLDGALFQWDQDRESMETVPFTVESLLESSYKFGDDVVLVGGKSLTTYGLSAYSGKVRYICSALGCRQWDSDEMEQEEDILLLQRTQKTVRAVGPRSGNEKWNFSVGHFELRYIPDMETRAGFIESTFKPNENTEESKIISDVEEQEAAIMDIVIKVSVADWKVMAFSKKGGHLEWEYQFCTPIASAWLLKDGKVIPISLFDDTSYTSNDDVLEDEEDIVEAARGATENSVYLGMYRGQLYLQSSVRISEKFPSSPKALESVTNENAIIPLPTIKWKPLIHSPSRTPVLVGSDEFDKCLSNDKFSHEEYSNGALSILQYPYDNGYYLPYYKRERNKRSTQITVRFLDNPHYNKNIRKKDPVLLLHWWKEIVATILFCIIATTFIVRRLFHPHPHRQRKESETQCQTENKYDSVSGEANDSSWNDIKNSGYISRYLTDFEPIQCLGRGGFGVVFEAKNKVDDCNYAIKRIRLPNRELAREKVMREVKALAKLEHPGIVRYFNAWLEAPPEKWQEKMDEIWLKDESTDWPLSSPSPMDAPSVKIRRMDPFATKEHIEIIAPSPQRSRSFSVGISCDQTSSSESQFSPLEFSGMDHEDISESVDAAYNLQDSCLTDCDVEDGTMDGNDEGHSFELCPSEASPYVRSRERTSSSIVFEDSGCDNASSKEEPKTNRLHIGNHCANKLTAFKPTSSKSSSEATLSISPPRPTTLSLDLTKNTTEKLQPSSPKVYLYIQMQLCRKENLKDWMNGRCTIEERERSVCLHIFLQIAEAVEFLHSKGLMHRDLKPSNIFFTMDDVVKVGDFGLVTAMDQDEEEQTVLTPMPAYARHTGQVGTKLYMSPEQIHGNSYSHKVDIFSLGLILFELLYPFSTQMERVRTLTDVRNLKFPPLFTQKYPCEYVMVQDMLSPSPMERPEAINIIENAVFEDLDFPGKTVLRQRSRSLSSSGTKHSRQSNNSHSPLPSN
# Chain of UniProt P54760 (P54760 whole entry, looked up): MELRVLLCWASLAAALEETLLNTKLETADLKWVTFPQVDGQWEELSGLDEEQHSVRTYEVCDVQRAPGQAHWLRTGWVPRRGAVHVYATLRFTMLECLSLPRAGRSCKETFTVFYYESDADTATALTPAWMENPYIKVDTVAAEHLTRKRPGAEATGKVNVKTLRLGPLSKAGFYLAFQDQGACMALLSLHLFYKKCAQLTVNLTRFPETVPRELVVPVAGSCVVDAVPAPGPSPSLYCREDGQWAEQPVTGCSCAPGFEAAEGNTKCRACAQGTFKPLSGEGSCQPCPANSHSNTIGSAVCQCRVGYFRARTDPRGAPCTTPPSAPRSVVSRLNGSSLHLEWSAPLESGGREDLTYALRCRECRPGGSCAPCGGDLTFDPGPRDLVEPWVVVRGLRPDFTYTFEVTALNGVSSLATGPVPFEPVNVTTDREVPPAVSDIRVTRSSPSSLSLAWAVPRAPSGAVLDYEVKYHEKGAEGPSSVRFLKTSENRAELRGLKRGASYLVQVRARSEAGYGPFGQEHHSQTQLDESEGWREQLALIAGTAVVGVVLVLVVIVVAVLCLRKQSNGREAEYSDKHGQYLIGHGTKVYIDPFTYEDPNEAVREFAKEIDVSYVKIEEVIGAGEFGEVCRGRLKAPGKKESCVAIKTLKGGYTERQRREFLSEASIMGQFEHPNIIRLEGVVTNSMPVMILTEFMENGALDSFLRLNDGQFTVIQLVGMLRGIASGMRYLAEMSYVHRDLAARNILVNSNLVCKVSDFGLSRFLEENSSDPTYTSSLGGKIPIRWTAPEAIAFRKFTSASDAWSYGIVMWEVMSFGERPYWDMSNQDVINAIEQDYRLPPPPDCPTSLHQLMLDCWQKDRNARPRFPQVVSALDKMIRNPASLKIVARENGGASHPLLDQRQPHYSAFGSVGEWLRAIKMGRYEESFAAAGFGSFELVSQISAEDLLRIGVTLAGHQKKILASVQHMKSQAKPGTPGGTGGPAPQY
# Chain of UniProt Q5T6F0 (Q5T6F0 whole entry, looked up): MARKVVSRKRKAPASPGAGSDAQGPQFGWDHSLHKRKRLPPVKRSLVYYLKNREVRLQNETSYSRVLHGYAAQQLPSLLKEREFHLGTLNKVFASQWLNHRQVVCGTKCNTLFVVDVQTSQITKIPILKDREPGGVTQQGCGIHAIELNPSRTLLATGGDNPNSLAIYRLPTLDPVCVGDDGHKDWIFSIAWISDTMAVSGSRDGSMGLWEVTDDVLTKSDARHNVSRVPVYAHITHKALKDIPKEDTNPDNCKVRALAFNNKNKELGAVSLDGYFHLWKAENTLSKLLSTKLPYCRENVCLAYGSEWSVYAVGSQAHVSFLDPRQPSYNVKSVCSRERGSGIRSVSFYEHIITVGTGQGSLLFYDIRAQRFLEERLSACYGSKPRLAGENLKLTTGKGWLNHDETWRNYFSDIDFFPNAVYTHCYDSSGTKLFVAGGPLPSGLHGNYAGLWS
# Chain of UniProt Q8N612 (Q8N612 whole entry, looked up): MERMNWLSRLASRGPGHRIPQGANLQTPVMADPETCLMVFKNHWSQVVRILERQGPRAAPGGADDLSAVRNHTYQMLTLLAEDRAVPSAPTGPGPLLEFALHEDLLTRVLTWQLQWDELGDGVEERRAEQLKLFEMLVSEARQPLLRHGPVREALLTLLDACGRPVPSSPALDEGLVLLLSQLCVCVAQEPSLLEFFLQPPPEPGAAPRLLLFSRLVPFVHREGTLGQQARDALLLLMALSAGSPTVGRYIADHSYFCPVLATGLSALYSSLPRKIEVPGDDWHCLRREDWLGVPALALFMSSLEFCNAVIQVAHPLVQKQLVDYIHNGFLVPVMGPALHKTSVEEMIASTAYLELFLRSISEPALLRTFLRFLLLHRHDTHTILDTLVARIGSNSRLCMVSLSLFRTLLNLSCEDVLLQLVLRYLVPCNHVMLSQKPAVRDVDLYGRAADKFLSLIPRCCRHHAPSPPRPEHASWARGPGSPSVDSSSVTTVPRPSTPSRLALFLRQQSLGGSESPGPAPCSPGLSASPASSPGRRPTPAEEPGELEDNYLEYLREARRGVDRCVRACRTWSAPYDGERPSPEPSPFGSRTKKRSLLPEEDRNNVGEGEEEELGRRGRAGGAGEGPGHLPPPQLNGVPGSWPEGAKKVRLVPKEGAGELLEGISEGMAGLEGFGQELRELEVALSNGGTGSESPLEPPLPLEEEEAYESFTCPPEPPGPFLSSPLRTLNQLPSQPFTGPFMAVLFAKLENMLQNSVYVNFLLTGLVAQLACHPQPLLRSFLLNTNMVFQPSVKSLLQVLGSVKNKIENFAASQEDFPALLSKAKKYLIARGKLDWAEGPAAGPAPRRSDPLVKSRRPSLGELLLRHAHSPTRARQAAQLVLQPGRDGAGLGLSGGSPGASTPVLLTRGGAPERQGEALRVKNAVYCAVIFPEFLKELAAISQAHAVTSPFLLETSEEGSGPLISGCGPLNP
# Chain of UniProt Q96RI0 (Q96RI0 whole entry, looked up): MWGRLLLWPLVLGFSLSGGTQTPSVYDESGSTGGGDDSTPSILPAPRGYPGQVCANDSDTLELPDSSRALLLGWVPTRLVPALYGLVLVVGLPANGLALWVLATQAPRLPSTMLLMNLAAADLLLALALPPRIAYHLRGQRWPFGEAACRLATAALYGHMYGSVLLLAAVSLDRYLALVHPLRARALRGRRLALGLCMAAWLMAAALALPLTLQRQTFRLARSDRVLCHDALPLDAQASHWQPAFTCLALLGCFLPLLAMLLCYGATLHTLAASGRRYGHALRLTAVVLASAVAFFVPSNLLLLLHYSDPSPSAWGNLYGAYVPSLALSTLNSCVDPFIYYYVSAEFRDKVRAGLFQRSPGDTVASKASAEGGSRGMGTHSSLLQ
target,measurement,setting,value
ERF (UniProt P50548),log2 fold change,filanesib,0.328
same,log2 fold change,pictilisib,0.148
same,log2 fold change,[1],0.173
same,log2 fold change,[2],-0.05
same,log2 fold change,gandotinib,-0.29
same,log2 fold change,tozasertib,-1.2 (active)
EPHB4 (UniProt P54760),log2 fold change,filanesib,0.134
same,log2 fold change,alisertib,-0.017
same,log2 fold change,[3],0.395
same,log2 fold change,[4],-0.937 (active)
same,log2 fold change,lapatinib,0.08
same,log2 fold change,[1],0.15
same,log2 fold change,ispinesib,-0.016
EIF4G1 (UniProt Q04637),log2 fold change,zotarolimus,-0.118
same,log2 fold change,idasanutlin,0.071
same,log2 fold change,pictilisib,-0.307
same,log2 fold change,[5],0.184
same,log2 fold change,duvelisib,-0.111
same,log2 fold change,gandotinib,-0.082
same,log2 fold change,tozasertib,-0.051
same,log2 fold change,[6],0.227
DBNL (UniProt Q9UJU6),log2 fold change,zotarolimus,-0.324
same,log2 fold change,[5],-0.166
FAM135A (UniProt Q9P2D6),log2 fold change,filanesib,0.13
same,log2 fold change,gefitinib,0.052
same,log2 fold change,[1],0.087
same,log2 fold change,[2],0.038
EIF2AK3 (UniProt Q9NZJ5),log2 fold change,[7],0.135
same,log2 fold change,zotarolimus,-0.06
same,log2 fold change,idasanutlin,-0.039
same,log2 fold change,alisertib,-0.141
same,log2 fold change,[3],0.201
same,log2 fold change,gefitinib,-0.161
same,log2 fold change,[4],0.078
same,log2 fold change,lapatinib,0.146
same,log2 fold change,pictilisib,-0.233
same,log2 fold change,crizotinib,-0.062
same,log2 fold change,[2],0.181
same,log2 fold change,[5],0.109
same,log2 fold change,duvelisib,0.031
same,log2 fold change,gandotinib,-0.113
same,log2 fold change,tozasertib,-0.359
same,log2 fold change,[6],0.188
same,log2 fold change,doramapimod,0.032
ENTR1 (UniProt Q96C92),log2 fold change,[3],-0.065
same,log2 fold change,lapatinib,0.075
same,log2 fold change,duvelisib,0.003
same,log2 fold change,[6],0.048
FAM160A2 isoform 2 (UniProt Q8N612),log2 fold change,[7],-0.082
same,log2 fold change,zotarolimus,0.067
same,log2 fold change,alisertib,0.031
same,log2 fold change,gefitinib,0.158
same,log2 fold change,[4],0.103
same,log2 fold change,pictilisib,-0.056
same,log2 fold change,crizotinib,-0.004
same,log2 fold change,[2],0.042
same,log2 fold change,[5],-0.041
same,log2 fold change,duvelisib,0.179
same,log2 fold change,gandotinib,0.115
same,log2 fold change,tozasertib,-0.28
same,log2 fold change,[6],0.212
same,log2 fold change,doramapimod,-0.003
same,log2 fold change,ispinesib,-0.192
"DDX46, A0A0C4DG89",log2 fold change,alisertib,-0.083
same,log2 fold change,gefitinib,0.261
same,log2 fold change,[4],0.032
same,log2 fold change,[2],-0.009
EPHX2 (UniProt E5RI53),log2 fold change,[2],0.067
DNAJB1 (UniProt M0R128),log2 fold change,zotarolimus,-0.062
same,log2 fold change,[5],-0.018
same,log2 fold change,tozasertib,-0.082
DCAF4 (UniProt Q8WV16),log2 fold change,filanesib,0.018
same,log2 fold change,alisertib,-0.076
same,log2 fold change,gefitinib,-0.012
same,log2 fold change,[4],0.005
same,log2 fold change,pictilisib,0.074
same,log2 fold change,[1],-0.06
same,log2 fold change,[2],0.032
same,log2 fold change,duvelisib,-0.302
same,log2 fold change,gandotinib,0.07
same,log2 fold change,[6],-0.056
same,log2 fold change,ispinesib,-0.165
EID1 (UniProt Q9Y6B2),log2 fold change,filanesib,0.119
same,log2 fold change,alisertib,0.024
same,log2 fold change,[3],0.015
same,log2 fold change,gefitinib,-0.031
same,log2 fold change,[4],-0.239
same,log2 fold change,lapatinib,-0.097
same,log2 fold change,pictilisib,0.3
same,log2 fold change,[1],-0.14
same,log2 fold change,[2],-0.424
same,log2 fold change,gandotinib,0.275
same,log2 fold change,tozasertib,-0.142
F2RL3 (UniProt Q96RI0),log2 fold change,zotarolimus,-0.075
same,log2 fold change,idasanutlin,-0.017
same,log2 fold change,[3],0.017
same,log2 fold change,lapatinib,0.029
same,log2 fold change,[5],-0.159
same,log2 fold change,duvelisib,0.081
same,log2 fold change,tozasertib,-0.163
same,log2 fold change,[6],-0.059
same,log2 fold change,ispinesib,0.004
ELOVL5 isoform 2 (UniProt Q9NYP7),log2 fold change,filanesib,-0.157
same,log2 fold change,zotarolimus,-0.041
same,log2 fold change,idasanutlin,-0.224
same,log2 fold change,alisertib,-0.026
same,log2 fold change,[3],-0.05
same,log2 fold change,gefitinib,-0.142
same,log2 fold change,[4],0
same,log2 fold change,lapatinib,0.094
same,log2 fold change,pictilisib,0
same,log2 fold change,[1],0.038
same,log2 fold change,[2],0.048
same,log2 fold change,[5],-0.004
same,log2 fold change,duvelisib,0.074
same,log2 fold change,gandotinib,-0.34
same,log2 fold change,tozasertib,-0.01
same,log2 fold change,[6],0.082
same,log2 fold change,ispinesib,-0.311
DENND10 (UniProt Q8TCE6),log2 fold change,filanesib,-0.133
same,log2 fold change,zotarolimus,-0.017
same,log2 fold change,idasanutlin,0.003
same,log2 fold change,alisertib,-0.065
same,log2 fold change,[3],0.114
same,log2 fold change,gefitinib,0.1
same,log2 fold change,[4],-0.05
same,log2 fold change,lapatinib,-0.021
same,log2 fold change,[1],0.046
same,log2 fold change,[2],0.298 (active)
same,log2 fold change,[5],-0.015
same,log2 fold change,duvelisib,0.044
same,log2 fold change,tozasertib,-0.063
same,log2 fold change,[6],0.03
same,log2 fold change,ispinesib,-0.021
ELOVL7 (UniProt A1L3X0),log2 fold change,zotarolimus,0.012
same,log2 fold change,idasanutlin,-0.118
same,log2 fold change,[2],0.088
same,log2 fold change,[5],0.037
same,log2 fold change,duvelisib,-0.016
same,log2 fold change,tozasertib,-0.018
same,log2 fold change,[6],0.025
CTNNBL1 (UniProt Q8WYA6),log2 fold change,[3],-0.008
same,log2 fold change,lapatinib,-0.581
DOLPP1 (UniProt Q86YN1),log2 fold change,[7],-0.05
same,log2 fold change,zotarolimus,-0.003
same,log2 fold change,idasanutlin,-0.043
same,log2 fold change,alisertib,-0.022
same,log2 fold change,[3],0.129
same,log2 fold change,gefitinib,0.013
same,log2 fold change,[4],0.011
same,log2 fold change,lapatinib,-0.07
same,log2 fold change,crizotinib,-0.082
same,log2 fold change,[5],-0.135
same,log2 fold change,tozasertib,0.038
same,log2 fold change,doramapimod,-0.026
same,log2 fold change,ispinesib,0.358 (active)
DCAF12 (UniProt Q5T6F0),log2 fold change,filanesib,-0.037
same,log2 fold change,alisertib,0.073
same,log2 fold change,[4],0.036
same,log2 fold change,pictilisib,0.16
same,log2 fold change,[1],-0.101
same,log2 fold change,gandotinib,-0.735 (active)
DNAL1 (UniProt Q4LDG9),log2 fold change,[7],0.009
same,log2 fold change,zotarolimus,0.024
same,log2 fold change,idasanutlin,-0.098
same,log2 fold change,crizotinib,-0.035
same,log2 fold change,[2],0.011
same,log2 fold change,[5],0.025
same,log2 fold change,duvelisib,-0.013
same,log2 fold change,[6],-0.102
same,log2 fold change,doramapimod,-0.067
same,log2 fold change,ispinesib,-0.082
EEF2K (UniProt O00418),log2 fold change,zotarolimus,0.021
same,log2 fold change,alisertib,0.031
same,log2 fold change,[3],-0.062
same,log2 fold change,[4],-0.896 (active)
same,log2 fold change,lapatinib,-0.017
same,log2 fold change,pictilisib,-0.014
same,log2 fold change,[2],-0.044
same,log2 fold change,[5],0.4
same,log2 fold change,gandotinib,0.13
same,log2 fold change,ispinesib,-0.208
EIF3J isoform 2 (UniProt O75822),log2 fold change,[7],-0.099
same,log2 fold change,filanesib,0.013
same,log2 fold change,idasanutlin,0.107
same,log2 fold change,alisertib,-0.074
same,log2 fold change,[3],0.051
same,log2 fold change,gefitinib,0.047
same,log2 fold change,[4],0.02
same,log2 fold change,lapatinib,-0.116
same,log2 fold change,[1],0.035
same,log2 fold change,crizotinib,0.049
same,log2 fold change,[2],-0.043
same,log2 fold change,duvelisib,0.161
same,log2 fold change,tozasertib,-0.136
same,log2 fold change,[6],-0.038
same,log2 fold change,doramapimod,0.011
EDRF1 (UniProt Q3B7T1),log2 fold change,filanesib,0.052
same,log2 fold change,zotarolimus,0.419 (active)
same,log2 fold change,alisertib,-0.033
same,log2 fold change,[4],0.044
same,log2 fold change,pictilisib,0.244
same,log2 fold change,[1],0.024
same,log2 fold change,[2],0.055
same,log2 fold change,[5],-0.008
same,log2 fold change,duvelisib,0.129
same,log2 fold change,gandotinib,0.098
same,log2 fold change,[6],0.134
same,log2 fold change,ispinesib,-0.24
